Calls of active or inactive are those of the source.

A short description of the test: budding yeast growth changes without added modifier – OD600, strain BY4716, 24 h, basal condition, primary screen (AID 1173). As to conditions: S. cerevisiae BY4716 growth, OD600, 24 h; higher = more signal, called active from +8 up or from −8 down.
Consider `CCOC(=O)C[C@H]1[C@H](OC(=O)Cc2ccc3c(c2)OCO3)[C@@H](NC(=O)c2ccc(-c3ccccc3)cc2)c2cc(OCCCO)ccc2N1C(=O)Cc1ccc(OC)cc1`, for which the z-score is -1.02 (inactive).
Next, `C=CCNC(=O)[C@H]1[C@@H]2C(=O)O[C@@H](c3ccccc3)[C@@H](c3ccccc3)N2[C@@H](c2ccc(O)cc2)[C@]12C(=O)N(C(=O)OCCOC)c1ccc(C#CCNC(N)=O)cc12`: 0.516 (inactive); `NCCCCCNC(=O)[C@@H]1C[C@@H]2C(=O)NCC(=O)N2[C@@H]1c1ccc(O)cc1`: -0.54 (inactive); `C[N+](C)(C)CCCC[C@@H]1NC(=O)[C@@H]2C[C@H](C(=O)NCCCCCN)[C@H](c3cccc(OCCO)c3)N2C1=O`: -0.749 (inactive).
The value for `COc1cc(CO)cc(I)c1O[C@H]1C=C(C(=O)NCCO)C[C@@H](N(CCN2CCOCC2)C(=O)C2CCOC2)[C@@H]1O` (stereo partly specified) was -2.49 (inactive).
The value for `[N-]=[N+]=NCc1ccccc1[C@@H]1OC(c2ccc(OCCCO)cc2)=N[C@]1(Cc1ccccc1N=[N+]=[N-])C(=O)N1CCOCC1` was -0.532 (inactive); that for `O=C1NCC(=O)N2[C@@H]1C[C@@H](C(=O)O)[C@H]2c1cccc(OCCO)c1` was -0.816 (inactive); that for `COc1ccc([Si](C)(C)[C@H]2[C@H](CCO)O[C@@]3(C(=O)N(Cc4ccc(N5C(=O)COc6ccccc65)cc4)c4ccccc43)[C@@H]2C)cc1` was 0.573 (inactive).
Regarding `O=C1c2ccccc2[C@@]2(Cc3ccccc3N(CCN3CCOCC3)C2=O)[C@H](c2ccc(CO)cc2)N1Cc1ccccc1`, the z-score is -0.187 (inactive).
Next, `COc1ccc([Si](C)(C)[C@@H]2[C@@H](CC(=O)N3Cc4ccccc4C[C@H]3CO)O[C@]3(C(=O)N(C)c4c(Br)cc(C)cc43)[C@H]2C)cc1`: -1.5 (inactive); `CCOC(=O)C[C@H]1[C@H](OC(=O)Cc2ccc3c(c2)OCO3)[C@@H](NC(=O)c2ccc3ccccc3c2)c2cc(OCCCO)ccc2N1C(=O)c1ccccc1`: -0.206 (inactive); `CN1C(=O)C2C=CC(C(O)c3ccccc3)N(Nc3ccccc3)C2C1=O` (stereo unspecified): -0.506 (inactive).
The value for `CC(C)c1ccc(NN2C(C(O)C(c3ccccc3)c3ccccc3)C=CC3C(=O)N(c4ccccc4)C(=O)C32)cc1` (stereo unspecified) was -0.141 (inactive); that for `C=C(CCCC)C(=O)CC[C@H](OC(=O)c1cccnc1)c1ccccc1OCCO` was -0.716 (inactive); that for `CC(C)[C@@H](CO)NC(=O)[C@H]1[C@@H](c2ccccc2)N(c2ccccc2)O[C@@H]1C` was -2.53 (inactive).
Next, `CCOC(=O)[C@H]1CC=C2CC1C(=O)N1CCC[C@@H]1[C@@H]2O[Si](C)(C)C(C)(C)C` (stereo partly specified): -14.4 (active).
Consider `O=C(O)[C@@]1(CCS(=O)(=O)c2ccccc2)COC(c2ccc(OCCCO)cc2)=N1`, for which the z-score is 0.0291 (inactive).
Next, `CCOC(=O)[C@H]1C/C=C/C[C@H](C(=O)OCC)C(=O)O[C@H]2[C@@H](OC)O[C@H](CO)[C@@H](OC(=O)Nc3ccc(C#N)cc3)[C@@H]2OC1=O`: 0.516 (inactive); `COCCOC(=O)N1C(=O)[C@@]2(c3cc(C#CC4=CCCCC4)ccc31)[C@H](C(=O)N1CCc3cc(OC)c(OC)cc3C1)[C@H]1C(=O)O[C@H](c3ccccc3)[C@H](c3ccccc3)N1[C@@H]2c1ccc(OCCO)cc1`: 1.18 (inactive); `C#CCN(CC=C(C)C)[C@H](CO)c1ccccc1`: -8.3 (active).
The value for `COc1ccc(C(O)C2C=CC3C(=O)N(c4ccccc4)C(=O)C3N2Nc2ccccc2F)cc1OCc1ccccc1` (stereo unspecified) was -0.737 (inactive).
The value for `COc1ccc(C(=O)Nc2ccc(CN3C(=O)[C@@]4(O[C@@H](CC(=O)N5CCC[C@H]5CO)[C@H]([Si](C)(C)c5ccc(OC)cc5)[C@H]4C)c4ccccc43)cc2)cc1` was -0.871 (inactive).
As for `CCOC(=O)C=Cc1cc([N+](=O)[O-])ccc1O`, the z-score is -4.86 (inactive).
Next, `CCOc1cc(C(O)C2C=CC3C(=O)N(c4ccccc4)C(=O)C3N2Nc2ccccc2)ccc1O` (stereo unspecified): -2.46 (inactive).
The value for `CCOC(=O)C[C@H]1[C@H](OC(=O)c2cc3ccccc3oc2=O)[C@@H](NC(=O)Cc2ccc(OC)cc2)c2cc(OCCCO)ccc2N1C(=O)c1ccccc1` was -2.06 (inactive).
On to `O=C(NCc1ccc(F)cc1)[C@H]1C[C@H]2C(=O)N[C@@H](Cc3ccccc3)C(=O)N2[C@H]1c1ccc(O)cc1`, for which the z-score is 1.41 (inactive).

The record behind these values is PubChem BioAssay.
